Experimental findings from PubChem BioAssay (NCI) are described below.

Molecules are shown by their SMILES. Compounds without any hit were thinned out: in the full panel of roughly 79,000, 15% have a hit. A number with no mark means an inactive call. Active and inactive are the calls of the source. No stated cut-off is given here; in the data, active means growth inhibition above about 70%; inactive means the rest.

Test [1] in a line: NCI Yeast Anticancer Drug Screen. Data for the rad50 strain (AID 155).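 Further: 0% = growth of vehicle-only cultures of the same strain.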 Particulars: S. cerevisiae rad50 strain growth inhibition, hits give high values. In short, it runs like this: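 DNA repair mutant yeast, compound exposure, growth read-out; inhibition is taken relative to vehicle.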
Test [2] can be described thus: NCI Yeast Anticancer Drug Screen. Data for the mec2-1 strain (AID 157). Particulars: S. cerevisiae mec2-1 strain, hits give high values. In short, it runs like this:
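Each compound was tested on mec2-1 yeast, a strain altered in DNA damage repair or cell cycle control. Growth inhibition is reported relative to vehicle.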

A short description of test [3]: NCI Yeast Anticancer Drug Screen. Data for the sgs1 mgt1 strain (AID 161).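 Further: 0% = growth of cultures given vehicle only.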 Particulars: S. cerevisiae sgs1 mgt1 strain, hits give high values. In short, it runs like this:
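Genetically altered yeast, compound exposure, growth inhibition relative to vehicle.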

Test [4] is described as follows: NCI Yeast Anticancer Drug Screen. Data for the cln2 rad14 strain (AID 165).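 Further: 0% = growth equal to vehicle treated cultures.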 Particulars: S. cerevisiae cln2 rad14 strain, hits give high values. Summed up:
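Test compounds were added to cln2 rad14 yeast cultures; inhibition of growth was then determined by comparison with vehicle treatment.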

Test [5] is described as follows: NCI Yeast Anticancer Drug Screen. Data for the bub3 strain (AID 167). Particulars: S. cerevisiae bub3 mutant strain, hits give high values. Summed up:
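In this screen, a yeast mutant lacking normal mitotic checkpoint function is challenged with compound. Relative growth versus vehicle gives the inhibition value.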

A short description of test [6]: NCI Yeast Anticancer Drug Screen. Data for the mlh1 rad18 strain (AID 175). Particulars: S. cerevisiae mlh1 rad18 strain growth inhibition, hits give high values. In short, it runs like this: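 Inhibition values reflect reduced growth of mutant yeast versus vehicle-treated controls following compound exposure; the mutations affect DNA damage repair.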
[7] abbreviates: at 5.0 µM (retest, dose inferred, filed as 0.5).
Setting [8] is: at 50.0 µM (retest, dose inferred, filed as 5.0).

As for `CCOc1ccc(-c2nc3ccc(-c4nc5ccc(N6CCN(C)CC6)cc5[nH]4)cc3[nH]2)cc1`, the growth inhibition was 28% in test [1] (setting [7]); 98% (active) in test [1] (setting [8]); 88.7% (active) in test [1] (at 50.0 µM); 23% in test [2] (setting [7]); 99% (active) in test [2] (setting [8]); 92.9% (active) in test [2] (at 50.0 µM). The growth inhibition is 42% in test [3] (setting [7]); 99% (active) in test [3] (setting [8]); 90.2% (active) in test [3] (at 50.0 µM); 31% in test [4] (setting [7]); 52% in test [4] (setting [8]); 91.5% (active) in test [4] (at 50.0 µM). Also, the growth inhibition in test [5] (setting [7]) was 41%; in test [5] (setting [8]), 98% (active); in test [5] (at 50.0 µM), 89.1% (active); in test [6] (setting [7]), 57%; in test [6] (setting [8]), 98% (active); in test [6] (at 50.0 µM), 89% (active).

Consider `Nc1ccc(Cc2ccc(Cl)cc2)cc1`, for which the growth inhibition in test [1] (setting [7]) was -156%; in test [1] (setting [8]), 93% (active); in test [1] (at 50.0 µM), 99.2% (active); in test [2] (setting [7]) it was -51%; in test [2] (setting [8]), 96% (active); in test [2] (at 50.0 µM), 99% (active). The growth inhibition is -66% in test [3] (setting [7]); 95% (active) in test [3] (setting [8]); 99.3% (active) in test [3] (at 50.0 µM); -60% in test [4] (setting [7]); 94% (active) in test [4] (setting [8]); 97.9% (active) in test [4] (at 50.0 µM). In addition, the growth inhibition is -66% in test [5] (setting [7]); 95% (active) in test [5] (setting [8]); 98.8% (active) in test [5] (at 50.0 µM); -129% in test [6] (setting [7]); 95% (active) in test [6] (setting [8]); 99.2% (active) in test [6] (at 50.0 µM).

For the compound `Nc1nc2c(ccc3ccccc32)s1`, the growth inhibition in test [1] (setting [7]) is -3%; in test [1] (setting [8]) it was 36%; in test [1] (at 50.0 µM), 66%; in test [2] (setting [7]), -17%; in test [2] (setting [8]), 37%; in test [2] (at 50.0 µM) it was 50.6%. Moreover, the growth inhibition in test [3] (setting [7]) was 6%; in test [3] (setting [8]) it was 54%; in test [3] (at 50.0 µM), 67.5%; in test [4] (setting [7]), 14%; in test [4] (setting [8]), 33%; in test [4] (at 50.0 µM), 61.2%. Besides, the growth inhibition in test [5] (setting [7]) is -22%; in test [5] (setting [8]) it was 52%; in test [5] (at 50.0 µM), 56.9%; in test [6] (setting [7]), 1%; in test [6] (setting [8]), 72% (active); in test [6] (at 50.0 µM), 57.6%.

In the case of `[N-]=[N+]=Nc1ccc(SSCCC(=O)ON2C(=O)CCC2=O)cc1`, the growth inhibition was 24% in test [1] (setting [7]); 97% (active) in test [1] (setting [8]); 98.6% (active) in test [1] (at 50.0 µM); 20% in test [2] (setting [7]); 98% (active) in test [2] (setting [8]); 98.8% (active) in test [2] (at 50.0 µM). The growth inhibition in test [3] (setting [7]) was 40%; in test [3] (setting [8]), 98% (active); in test [3] (at 50.0 µM), 98.3% (active); in test [4] (setting [7]), 4%; in test [4] (setting [8]), 97% (active); in test [4] (at 50.0 µM), 97.8% (active). Besides, the growth inhibition was 2% in test [5] (setting [7]); 97% (active) in test [5] (setting [8]); 98.7% (active) in test [5] (at 50.0 µM); 38% in test [6] (setting [7]); 98% (active) in test [6] (setting [8]); 98.5% (active) in test [6] (at 50.0 µM).

On to `COc1cccc(C2c3cc4c(cc3OC(Nc3ccccc3)C2C)OCO4)c1O` (stereo not given), for which the growth inhibition in test [1] (setting [7]) was -8%; in test [1] (setting [8]), 97% (active); in test [1] (at 50.0 µM) it was 77.5% (active); in test [2] (setting [7]) it was -8%; in test [2] (setting [8]), 95% (active); in test [2] (at 50.0 µM) it was 55.1%. Also, the growth inhibition is 1% in test [3] (setting [7]); 97% (active) in test [3] (setting [8]); 94.8% (active) in test [3] (at 50.0 µM); 4% in test [4] (setting [7]); 97% (active) in test [4] (setting [8]); 89.7% (active) in test [4] (at 50.0 µM). Further, the growth inhibition in test [5] (setting [7]) was -19%; in test [5] (setting [8]), 96% (active); in test [5] (at 50.0 µM) it was 53.1%; in test [6] (setting [7]), 0%; in test [6] (setting [8]) it was 97% (active); in test [6] (at 50.0 µM), 96.5% (active).

Regarding `Cc1nc(-n2nc(-c3ccccc3)cc2-c2ccccc2)sc1C(/C=C\c1ccc([N+](=O)[O-])cc1)=N/NC(=S)NN`, the growth inhibition in test [1] (setting [7]) is 4%; in test [1] (setting [8]), 87% (active); in test [1] (at 50.0 µM) it was 61.3%; in test [2] (setting [7]) it was 3%; in test [2] (setting [8]), 86% (active); in test [2] (at 50.0 µM), 37.1%. The growth inhibition in test [3] (setting [7]) is 11%; in test [3] (setting [8]), 91% (active); in test [3] (at 50.0 µM) it was 80.7% (active); in test [4] (setting [7]), 0%; in test [4] (setting [8]), 67%; in test [4] (at 50.0 µM) it was 10.8%. Besides, the growth inhibition is 25% in test [5] (setting [7]); 88% (active) in test [5] (setting [8]); 65.7% in test [5] (at 50.0 µM); -2% in test [6] (setting [7]); 80% (active) in test [6] (setting [8]); 64.8% in test [6] (at 50.0 µM).

As for `O=C(/C=C/C(=O)OCCCl)OCCCl`, the growth inhibition in test [1] (setting [7]) is 5%; in test [1] (setting [8]), 95% (active); in test [1] (at 50.0 µM) it was 69.2%; in test [2] (setting [7]) it was -24%; in test [2] (setting [8]) it was 85% (active); in test [2] (at 50.0 µM) it was 82.2% (active). Moreover, the growth inhibition is 4% in test [3] (setting [7]); 62% in test [3] (setting [8]); 92.5% (active) in test [3] (at 50.0 µM); 4% in test [4] (setting [7]); 27% in test [4] (setting [8]); -22.8% in test [4] (at 50.0 µM). Moreover, the growth inhibition in test [5] (setting [7]) was 46%; in test [5] (setting [8]), 91% (active); in test [5] (at 50.0 µM) it was 71.2% (active); in test [6] (setting [7]) it was 4%; in test [6] (setting [8]) it was 95% (active); in test [6] (at 50.0 µM), 95.2% (active).

Consider `O=C1CCCc2cc3c(nc21)C(=O)CCC3`, for which the growth inhibition in test [1] (setting [7]) is -8%; in test [1] (setting [8]) it was -3%; in test [1] (at 50.0 µM), 14.7%; in test [2] (setting [7]), -11%; in test [2] (setting [8]), 0%; in test [2] (at 50.0 µM), 12.6%. Further, the growth inhibition is 3% in test [3] (setting [7]); 0% in test [3] (setting [8]); 13.1% in test [3] (at 50.0 µM); -7% in test [4] (setting [7]); 2% in test [4] (setting [8]); 47.7% in test [4] (at 50.0 µM). For the same compound, the growth inhibition is -6% in test [5] (setting [7]); 1% in test [5] (setting [8]); 0.6% in test [5] (at 50.0 µM); 10% in test [6] (setting [7]); -9% in test [6] (setting [8]); 2.5% in test [6] (at 50.0 µM).

As to `Cc1ccc2c(ccc3c[n+]4c5ccccc5ccc4n32)c1`, the growth inhibition was 96% (active) in test [1] (setting [7]); 99% (active) in test [1] (setting [8]); 99.4% (active) in test [1] (at 50.0 µM); 92% (active) in test [2] (setting [7]); 99% (active) in test [2] (setting [8]); 99.5% (active) in test [2] (at 50.0 µM). For the same compound, the growth inhibition was 95% (active) in test [3] (setting [7]); 100% (active) in test [3] (setting [8]); 98.7% (active) in test [3] (at 50.0 µM); 94% (active) in test [4] (setting [7]); 99% (active) in test [4] (setting [8]); 97.3% (active) in test [4] (at 50.0 µM). The growth inhibition in test [5] (setting [7]) is 93% (active); in test [5] (setting [8]), 99% (active); in test [5] (at 50.0 µM) it was 99.3% (active); in test [6] (setting [7]), 95% (active); in test [6] (setting [8]) it was 99% (active); in test [6] (at 50.0 µM), 99.2% (active).

In the case of `CN(C)CC(CN(C)C)C(=O)c1ccc(Oc2ccccc2)cc1`, the growth inhibition is 75% (active) in test [1] (setting [7]); 99% (active) in test [1] (setting [8]); 99.5% (active) in test [1] (at 50.0 µM); 75% (active) in test [2] (setting [7]); 99% (active) in test [2] (setting [8]); 99.7% (active) in test [2] (at 50.0 µM). Moreover, the growth inhibition in test [3] (setting [7]) is 85% (active); in test [3] (setting [8]), 99% (active); in test [3] (at 50.0 µM), 99.4% (active); in test [4] (setting [7]), 33%; in test [4] (setting [8]), 99% (active); in test [4] (at 50.0 µM), 99.6% (active). Moreover, the growth inhibition in test [5] (setting [7]) was 69%; in test [5] (setting [8]), 99% (active); in test [5] (at 50.0 µM), 99.5% (active); in test [6] (setting [7]), 90% (active); in test [6] (setting [8]) it was 99% (active); in test [6] (at 50.0 µM) it was 99.4% (active).
